The whole screen tested about 16,000 compounds, of which about 5,100 (32%) were called active. Roughly 25% stayed inconclusive and do not appear here. This is one part of the list. Unmarked numbers belong to inactive results. Calls follow the shape of the dose curve; as a rule, active = well fitted curve in the direction sought with a large enough effect; inconclusive = small, poorly fitted or top-dose-only effect, or effect the other way; inactive = no such curve, though single readings can be large or run the other way.
% is scaled to controls: 0 for no effect and ±100 for the full control effect.

For this experiment, the target named is Cytochrome P450 3A4 (Homo sapiens) (UniProt P08684). In words: Cytochrome panel assay with activity outcomes. To be noted: recombinant CYP, pro-luciferin dealkylation, luminescence, p450-cyp3a4; series mostly up to 57.1 µM.
Cytochrome P450 3A4 (Homo sapiens), sequence (P08684 whole entry, looked up): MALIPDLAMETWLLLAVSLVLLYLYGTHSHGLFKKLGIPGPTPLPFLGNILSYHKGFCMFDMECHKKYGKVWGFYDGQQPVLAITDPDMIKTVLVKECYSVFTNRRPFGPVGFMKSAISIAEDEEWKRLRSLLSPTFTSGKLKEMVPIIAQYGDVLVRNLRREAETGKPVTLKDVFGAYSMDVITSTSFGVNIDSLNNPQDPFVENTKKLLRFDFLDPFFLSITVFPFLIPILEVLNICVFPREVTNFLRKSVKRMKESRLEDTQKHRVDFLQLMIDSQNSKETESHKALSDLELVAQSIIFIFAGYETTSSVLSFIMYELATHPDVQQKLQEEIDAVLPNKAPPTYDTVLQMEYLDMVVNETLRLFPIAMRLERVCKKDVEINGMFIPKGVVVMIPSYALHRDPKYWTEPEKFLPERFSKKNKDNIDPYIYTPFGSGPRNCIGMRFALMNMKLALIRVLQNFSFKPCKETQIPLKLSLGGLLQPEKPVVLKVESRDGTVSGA
As for `CC(=O)CC(=O)Nc1ccc2ccccc2c1`, the activity, negative = inhibition is -28.5% [at 11.4 µM].

What is called AC50 is the concentration giving half of the maximal activity seen. Take `CC(=O)NCCNc1ncnc2ccc(-c3ccccc3C)cc12`: the AC50 is 12.6 µM (active). On the same count and under the same terms, with `O=C(Nc1nnc(C2CC2)s1)c1cc(S(=O)(=O)N2CCN(c3ccccc3)CC2)ccc1Cl` the figure was 2 µM (active).

With `O=C(CSc1nc2nc(-c3cccs3)cc(C(F)(F)F)c2c(=O)[nH]1)NCc1ccco1`, the half-maximal activity concentration (AC50) is 14.1 µM (active). On the same count and under the same terms, in the case of `CC(C)CN1CCCC2(CCN(S(=O)(=O)c3ccccc3)CC2)C1` it was 15.8 µM (active). Turning to `O=C(O)/C=C\C(=O)Nc1cccc2c1-c1ccccc1C2=O`, the activity, negative = inhibition was -10.9% [at 11.4 µM]. `Cc1ccc(C2=C(Cl)C(=O)C(c3ccc(C)cc3)=C(Cl)C2=O)cc1`: the activity, negative = inhibition was -1.66% [at 11.4 µM].

Turning to `COC(=O)[C@@H]1C[C@H]1[C@@H](NC(=O)Oc1ccc(F)cc1)c1ccccc1`, the AC50 is 12.6 µM (active). `CC(C)N(Cc1ccccc1)S(=O)(=O)c1n[nH]c(C(C)(C)C)n1`: the activity, negative = inhibition was -24.5% [at 11.4 µM]. `COc1ccc(C2=NOC(C(=O)Nc3ccc(C(C)=O)cc3)C2)cc1OC` (configuration not stated): the AC50 was 8.91 µM (active). Same read-out and setting: in the case of `O=C(c1cc(C(F)(F)F)cc(C(F)(F)F)c1)N1CCC2(CC1)CCN(c1ccccn1)CC2` it was “inactive”; in that of `COc1cccc(-c2ccc3ncnc(N4CCOCC4)c3c2)c1`, 10 µM (active); in that of `Cn1c(=O)c(C(=O)CN2CCOCC2)c(N)n(Cc2ccccc2)c1=O`, “inactive”. Still for that read-out and setting: in the case of `CN(C)C(=O)c1ccc(-c2ccc3ncnc(N4CCC(C(=O)O)CC4)c3c2)cc1` it was “inactive”.

For `CCOc1ccc(/C=C/C(=O)Nc2ccc(OC)cc2[N+](=O)[O-])cc1`, the AC50 result was “inactive”. Regarding `CC(C)(C)N(NC(=O)Nc1ccc(Cl)c(Cl)c1)C(=O)c1ccccc1`, the half-maximal activity concentration (AC50) is 14.1 µM (active). As for `COc1ccc(NC(=O)C(F)(F)F)cc1OC`, the AC50 entry was “inactive”. Consider `Oc1c(Cl)cc(C(c2cc(Cl)c(O)c(Cl)c2)C(c2cc(Cl)c(O)c(Cl)c2)c2cc(Cl)c(O)c(Cl)c2)cc1Cl`, for which the activity, negative = inhibition is -26.2% [at 11.4 µM].

With `CC(C)CN1CCC2(CC1)CCN(C(=O)c1cccn1C)CC2`, the AC50 result was “inactive”. Still for that read-out and setting: in the case of `Cc1ccc(S(=O)(=O)Nc2cc(=O)[nH]c3c2CCC3)cc1` it was 3.16 µM (active). Still for that read-out and setting: with `CC(C)C(NC(=O)C1CCCCC1)C(=O)NC1CCN(Cc2ccccc2)CC1` (configuration not stated) the entry was “inactive”; with `CN(C)C(=O)c1ccc(-c2nc(NCc3ccccc3)c3ccccc3n2)cc1`, 15.8 µM (active); with `O=C(c1cc(C(F)(F)F)cc(C(F)(F)F)c1)N1CCC2(CC1)CCN(c1ncccn1)CC2`, “inactive”. As to `CCC1(O)c2ccccc2-c2ncccc21` (configuration not stated), the AC50 entry was “inactive”. On the same count and under the same terms, with `CCC[C@H]1C[C@H](C(=O)N[C@H]([C@@H]2O[C@H](SC)[C@@H](O)[C@H](O)[C@@H]2O)[C@H](C)O)N(C)C1` the entry was “inactive”; with `O=C(Cc1ccccc1)N/N=C/C=C/c1cccc([N+](=O)[O-])c1`, “inactive”; with `CN(C)C(=C(C#N)C#N)N1CCN(c2ccc(Cl)c(Cl)c2)CC1`, 8.91 µM (active).

Values taken from PubChem BioAssay AID1851 (National Center for Advancing Translational Sciences (NCATS), 2009).
